Source: PubChem
HT1080 IDH1KD tx – kills HT-1080 cells with IDH1 knockdown; Potency, µM (highest dose often 46.1 µM), inactives show top-dose activity, negative = toxicity, usual class: cytotoxic; hit rate 2% among 360,000; HT-1080 IDH1 knockdown viability, ATP luminescence, 48 h;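 further: 0% = DMSO wells and -100% = cell-free medium wells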
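In this qHTS, HT-1080 cells depleted of IDH1 are exposed for 48 h at 37 °C to compound titrations. Toxicity is scored from CellTiter-Glo luminescence, with DMSO as full viability and medium alone as none.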
HT1080-NT tox – kills 2HG-producing HT-1080-NT fibrosarcoma cells. Potency, µM (highest dose often 46.1 µM), for the others: at the top dose activity, negative = less viability, hits mostly cytotoxic. hit rate 1.6% among 360,000. HT-1080-NT fibrosarcoma viability, CellTiter-Glo ATP luminescence, 48 h;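 further: NT is the 2HG producing partner of a matched IDH1 knockdown line; 0% = DMSO-treated cells and -100% = media-only wells without cells; nearly all actives have a fitted effect of over 55% in size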
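HT-1080-NT fibrosarcoma cells (2HG-overproducing), 750 cells/well in RPMI with 5% FBS, dosed after 2 h and incubated 48 h at 37C. CellTiter-Glo luminescence normalized to DMSO and no-cell wells; concentration-response curves fitted and classed.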
KB-3-1 cytotox – KB-3-1 parental cell cytotoxicity; AID 1347075; KB-3-1 viability, CellTiter-Glo ATP luminescence, 72 h; Potency, µM (highest dose often 46.1 µM), actives largely listed as cytotoxic; hit rate 1.4% among 400,000; further: on the % scale 0 is the no-effect control and ±100 the full control effect; nearly all actives have a fitted effect of over 60% in size
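KB-3-1 parental drug-naive adenocarcinoma cells in DMEM/10% FBS, incubated 72 h at 37 C with pin-transferred compounds across a concentration series. Viability by CellTiter-Glo luminescence; concentration-response curves fitted after normalization.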
KB-V1 cytotox – kills drug-selected multidrug resistant KB-V1 cells. KB-V1 MDR cells viability, CellTiter-Glo, 72 h. Potency, µM (highest dose often 46.1 µM), most hits filed as cytotoxic. AID 1347076. hit rate 3.4% among 400,000; further: on the % scale 0 is the no-effect control and ±100 the full control effect; nearly all actives have a fitted effect of over 60% in size
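qHTS viability screen in drug-selected KB-V1 MDR cells: 72 h compound treatment at 37 degrees C, ATP luminescence end point.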
SW480 rereplic – induces DNA re-replication in SW480 colon adenocarcinoma cells | SW480 DNA re-replication, Hoechst DNA content imaging, 48 h | Potency, µM (top dose mostly 46.1 µM), for the others: at the highest dose re-replication activation, hits mostly activators | hit rate 1.8% among 340,000 | AID 624297; further: % of control where 0% means no effect; nearly all actives have a fitted effect of over 55% in size
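SW480 cells exposed to compounds for 48 hr at 37 C, 5% CO2, then Hoechst-stained 40 min. Nuclear DNA content imaged by fluorescence scanning (405 nm excitation, 500-530 nm emission); re-replication scored as increased high-intensity nuclei.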
MCF10A rerep – induces DNA re-replication in MCF 10a normal breast cells; MCF 10A DNA re-replication, Hoechst nuclear intensity, 48 h; Potency, µM (highest dose often 46.1 µM), for the others: at the top dose activity, positive = re-replication, hits mostly activators; hit rate 2.9% among 350,000; AID 624296; further: % of control where 0% means no effect; nearly all actives have a fitted effect of over 50% in size
* hit, by the source's call; i = inactive; u = inconclusive; x = no result given; [ ] = remark or other dose. The list is not random: actives were taken first. Their share in the collection is about 8%. The call rests on the fitted dose curve; in most records, active means well fitted curve in the direction sought with a large enough effect; inconclusive means small, poorly fitted or top-dose-only effect, or another doubt; inactive means no such curve, though single readings can be large; an effect the other way counts as inactive or inconclusive. Potency means the concentration at half of the fitted maximal effect.

SMILES	HT1080 IDH1KD tx	HT1080-NT tox	KB-3-1 cytotox	KB-V1 cytotox	SW480 rereplic	MCF10A rerep
C#CCN(C)[C@@H](C)Cc1ccccc1	x	x	x	x	-4%	2%
C(#CCN1CCOCC1)COC/C=C/c1ccccc1	2%	-4%	i	21µM*	77%	1%
CCCCCC(O)C1C(=O)OC(C)C(O)\C=C/C=C\C=C/C=C\C=C(\C)C(O)C(O)C(O)CC(O)CC(O)CC(O)CC(O)CC1O (configuration not stated)	x	x	x	x	-8%	5%
CN(C)C1(CNC(=O)Nc2ccc(Cl)c(Cl)c2)CCCCC1	u	21µM*	i	i	u	37%
CCCCCN1C(=O)c2ccccc2[C@@]2(C(=O)OCC)Cc3cc(OC)ccc3[C@@H]12	12µM*	15µM*	5.8µM*	u	x	x
Cc1cc(=O)oc2c1c(C)nn2-c1nn[nH]n1	7%	5%	i	i	u	u
NCC(=O)c1ccccc1	3%	0%	u	u	-2%	-1%
COC(=O)c1nc(-c2ccc3c(n2)C(=O)C(N)=C(OC)C3=O)c(N)c(-c2ccc(OC)c(OC)c2O)c1C	u	u	u	10µM*	u	u
O=C(CN1CCc2ccccc2C1)Nc1ccccc1N1CCCCCC1	u	-22%	u	u	u	13µM*
C[C@]12CC[C@@H]3c4ccc(O)cc4C(=O)C[C@H]3[C@@H]1CC[C@@H]2O	2%	9%	i	u	-38%	-6%
CC(=O)OC1(C)CC(C)C(=O)C(C(O)CC2CC(=O)NC(=O)C2)C1 (configuration not stated)	0.13µM*	1.6µM*	u	u	0%	17%
CC(=O)OC(C)(C)/C=C/C(=O)C(C)(O)C1C(O)CC2(C)C3CC=C4C(CC(O)C(=O)C4(C)C)C3(C)C(=O)CC12C (configuration not stated)	0.046µM*	0.12µM*	0.16µM*	0.46µM*	0.012µM*	u
CCC(C)C1NC(=O)C(NC(=O)C(CC(C)C)N(C)C(=O)C2CCCN2C(=O)C(C)O)C(C)OC(=O)C(Cc2ccc(OC)cc2)N(C)C(=O)C2CCCN2C(=O)C(CC(C)C)NC(=O)[C@H](C)C(=O)[C@H](C(C)C)OC(=O)CC1O (some centres not stated)	0.013µM*	0.23µM*	0.16µM*	8.2µM*	u	u
Cc1ccc(-n2c(O)c(C=NCCN3CCOCC3)c(=O)[nH]c2=O)cc1	9%	u	i	u	-1%	-4%
C=CCn1c(O)c(C(CC)=Nc2ccc(NC(C)=O)cc2)c(=O)[nH]c1=O	13%	1%	i	i	-11%	-1%
COc1cccc(N2C(=O)NC(=O)C3(Cc4cc(C)ccc4N(C)C3)C2=O)c1 (configuration not stated)	-11%	2%	i	i	-7%	1%
COc1cc2nc(N3CCCN(C)CC3)nc(N(C)C3CCN(C)CC3)c2cc1OC	x	x	i	i	x	x
CCOC(=O)/C(C#N)=C1/C=C(C)NC(c2ccccc2O)=N1	u	u	i	i	6%	6.5µM*
CC1[C@H]2Cc3ccc(O)cc3[C@]1(C)CCN2CCc1ccccc1 (some centres not stated)	15µM*	u	i	u	1µM*	-3%
NC(=O)c1ncn([C@@H]2O[C@H](CO)[C@@H](O)[C@H]2O)n1	x	x	i	i	u	2%
O=C(Oc1ccccc1)c1cccc(COC(=O)c2cnccn2)c1	5%	4%	i	i	u	3%
O=P(OC1CCCCC1)(OC1CCCCC1)C(O)c1c(Cl)cccc1Cl (configuration not stated)	-8%	-2%	u	18µM*	9%	u
ClC(Cl)(Cl)Cl	x	x	x	x	-7%	-1%
CC12CC[C@H]3[C@@H](CCC4(O)C[C@H](O)CCC34/C=N/NC(=O)c3ccccc3O)C1(O)CCC2C1=CC(=O)OC1 (some centres not stated)	18µM*	u	u	u	u	u
CN(Cc1ccccc1)C(=O)c1cccc(NC(=O)Cc2ccc([N+](=O)[O-])cc2)c1	-24%	-6%	i	i	-9%	u
SMILES	HT1080 IDH1KD tx	HT1080-NT tox	KB-3-1 cytotox	KB-V1 cytotox	SW480 rereplic	MCF10A rerep
CC12CC[C@H]3[C@@H](CCC4(O)C[C@H](O)CCC34/C=N/NC(=O)c3ccccc3F)C1(O)CCC2C1=CC(=O)OC1 (some centres not stated)	u	-12%	18µM*	i	0%	u
O=C(CCl)Nc1nccs1	u	u	u	u	16µM*	u
C#CCCC[C@@H]1OC(=O)CNC(=O)C([C@@H](C)CC)NC(=O)[C@@H]2CCCN2C(=O)C([C@@H](C)CC)OC(=O)[C@H](Cc2ccccc2)N(C)C(=O)[C@H](C(C)C)NC(=O)C1(C)C (some centres not stated)	u	u	i	i	x	x
Cc1c(C=O)c2ccccc2n1Cc1ccc([N+](=O)[O-])cc1	-24%	-16%	i	10µM*	-2%	0%
CCCC12CN3CCN(CC(C3)/C1=N\NC(=O)c1ccncc1)C2	20%	10%	i	i	5.8µM*	-4%
CC(=O)C1CCC2(O)C3CCC4=CC(=O)CCC4(C)C3CCC12C (configuration not stated)	1%	11%	i	u	-3%	-2%
c1ccc2ccccc2c1	8%	u	u	i	-1%	-2%
CCN1CCN(Cc2cccnc2)CC1	20%	18%	i	i	-1%	0%
CC(C)Oc1ccc(CNC(=O)Oc2ccccc2)cc1	u	-3%	u	i	u	12µM*
COCCOC(=O)c1c(N)n(Cc2ccccc2)c2nc3ccccc3nc12	-23%	-25%	i	i	25%	2%
NC(=S)c1cn(C2OC(CO)C(O)C2O)c2ncnc(N)c12 (configuration not stated)	1.3µM*	u	u	i	-6%	u
